Assay outcomes from PubChem BioAssay.
NPC1 promoter act: NPC1 promoter activation. AID 485313. 2.4% of 320,000 active. Potency, µM (top dose mostly 9.22 µM), usual class: activators. Huh7 NPC1 promoter luciferase reporter, 24 h; further: nearly all actives have a fitted effect of over 60% in size
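Compounds in DMSO were transferred onto Huh7 NPC1-luciferase reporter cells pre-incubated 2 h; after 24 h at 37 °C, Amplite reagent was dispensed and luminescence recorded 10 min later.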
Rab9 prom act: activators of Rab9 promoter; Huh7 Rab9 promoter-luciferase reporter, luminescence, 24 h; Potency, µM (highest dose often 9.22 µM), actives largely listed as activators; 2.8% of 320,000 active; further: nearly all actives have a fitted effect of over 60% in size
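Huh7 cells stably carrying Rab9 promoter–luciferase reporter, plated 1500 cells/well, compound added after 2 h and incubated 24 h at 37 °C; luciferase luminescence then read after 10 min with detection reagent.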
ELG1 repair inh: inhibitors of ELG1-dependent DNA repair in HEK293T cells; 2.3% of 330,000 active; Potency, µM (top dose mostly 46.1 µM), usual class: inhibitors; HEK293T ELG1-luciferase reporter, luminescence, 16 h; DNA damage induced by 5-fluorouridine; further: nearly all actives have a fitted effect of over 55% in size
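DMSO vehicle served as the neutral condition. Each well held 2,000 cells given 5-fluorouridine plus compound; after 16 hr at 37 °C/5% CO2, ONE-Glo was added and luciferase measured 30 min later.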
ELG1 genotoxic: inducers of genotoxicity in HEK293T ELG1-luciferase cells; Potency, µM (series often up to 46 µM), most hits filed as activators; 1.3% of 330,000 active; AID 504466; HEK293T ELG1-luciferase reporter, luminescence, 16 h; further: nearly all actives have a fitted effect of over 60% in size
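Genotoxicity was scored as increased ELG1-luciferase reporter signal, measured by ONE-Glo luminescence (30 min, room temperature). Compound or vehicle exposure of the HEK293T reporter cells lasted 16 hr at 37°C.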
FLuc counter: counter-screen for miR-21 project: firefly luciferase inhibitors or activators; purified FLuc, Km substrates, luminescence inhibition; Potency, µM (doses to about 57.5 µM), usual class: inhibitors; 6.9% of 360,000 active; AID 588342; further: nearly all actives have a fitted effect of over 55% in size
Target sequence (P08659 whole entry, looked up): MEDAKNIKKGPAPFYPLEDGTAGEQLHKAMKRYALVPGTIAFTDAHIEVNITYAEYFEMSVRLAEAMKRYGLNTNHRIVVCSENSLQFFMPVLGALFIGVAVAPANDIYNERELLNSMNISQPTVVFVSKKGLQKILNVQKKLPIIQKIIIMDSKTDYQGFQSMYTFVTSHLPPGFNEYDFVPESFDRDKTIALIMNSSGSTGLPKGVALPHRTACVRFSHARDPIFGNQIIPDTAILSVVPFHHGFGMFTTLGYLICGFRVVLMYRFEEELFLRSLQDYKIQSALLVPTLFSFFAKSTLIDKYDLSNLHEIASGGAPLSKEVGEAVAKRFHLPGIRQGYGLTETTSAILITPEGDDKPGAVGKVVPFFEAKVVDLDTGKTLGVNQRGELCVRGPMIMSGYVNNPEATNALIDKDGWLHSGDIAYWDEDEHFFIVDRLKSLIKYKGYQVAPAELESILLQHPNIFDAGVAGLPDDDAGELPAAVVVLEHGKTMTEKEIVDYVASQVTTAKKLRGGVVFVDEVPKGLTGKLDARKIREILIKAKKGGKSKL
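Purified P. pyralis luciferase (10nM final) with 10uM D-luciferin and 10uM ATP (Km levels) in 50mM Tris acetate pH 7.5, 10mM Mg acetate, 0.01% Tween-20, 0.05% BSA; qHTS 6-point titration, ~60 µM downward; luminescence read.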
SMN2 splice up: SMN2 splice variant enhancement | Potency, µM (titrated, usually from 46.1 µM), hits mostly activators | AID 1458 | HEK293 SMN2-luciferase splicing reporter, luminescence, 30-36 h | 2.8% of 210,000 active; further: nearly all actives have a fitted effect of over 55% in size
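HEK293 cells carry an SMN2 […]–luciferase reporter in which exon 7 inclusion puts luciferase in frame. Cells were plated 10-12 h before compound addition, then incubated 30-36 h at 37C. ONE-Glo luminescence was read; sodium butyrate at 4.5 mM final served as control.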
A number is an active result; n = inactive; u = inconclusive; x = no result shown; [ ] = remark or other dose. In the library only some 9.2% were active in any assay of this set; here they are far more common. The call rests on the fitted dose curve; in most records, active means well fitted curve in the direction sought with a large enough effect; inconclusive means small, poorly fitted or top-dose-only effect, or another doubt; inactive means no such curve, though single readings can be large; an effect the other way counts as inactive or inconclusive.

SMILES	NPC1 promoter act	Rab9 prom act	ELG1 repair inh	ELG1 genotoxic	FLuc counter	SMN2 splice up
COCCNc1ccc2cc(S(=O)(=O)N3CCCCC3)ccc2n1	x	x	x	x	n	x
CCOC(=O)[C@@H]1[C@H]2COc3cc(OC)ccc3[C@H]2N2C(=O)N(c3cccc(F)c3)C(=O)[C@]12C	x	x	u	n	x	x
CC(C)Cc1ccc(C(=O)Nc2ccc(Cc3ccncc3)cc2)o1	n	n	21µM	n	u	x
CCOc1ccc(NC(=O)CNC(=O)Cc2ccccc2)cc1	n	n	n	n	n	x
CCOC(=O)Cc1csc(NC(=O)c2cc3ccccc3o2)n1	u	u	u	n	10.7µM	n
Cc1cccc(-c2cnn(-c3ccccc3)c2N)c1	u	3.55µM	u	u	6.75µM	x
CCC(C)NS(=O)(=O)c1ccc(S(=O)(=O)N2CC=C(c3ccc(F)cc3)CC2)cc1 (stereo not drawn)	n	n	n	n	n	n
Cc1csc(SCC(=O)Nc2nc(-c3ccccc3)cs2)n1	n	n	u	u	n	n
COc1c(C(=O)Nc2nnc(C3CC3)s2)csc1Cl	4.5µM	4µM	u	u	u	x
Cc1cc(N)n(-c2ccc3ccccc3c2)n1	n	u	u	u	16.9µM	u
COc1ccc(CCNC(=O)c2cc(C(=O)c3cc(C)ccc3O)cn(CCc3ccc(OC)cc3)c2=O)cc1	n	n	13µM	n	n	n
CCc1ccc(NC(=O)c2cc3sc(Cl)cc3n2C)cc1	x	x	x	x	5.4µM	13µM
O=C(NCC(c1ccco1)S(=O)(=O)c1cccs1)c1ccc(C(F)(F)F)cc1 (stereo not drawn)	x	x	x	x	n	x
N#Cc1ccccc1CSc1nc2ccc(NC(=O)c3ccccc3C(=O)O)cc2s1	n	n	u	n	u	x
O=C(NNC(=O)c1cc(-c2ccc(Cl)c(Cl)c2)nc2ccccc12)Nc1ccccc1	n	n	n	n	6.75µM	n
O=C(O)c1cccc(NC(=O)c2cn(-c3ccccc3)nc2-c2ccncc2)c1	n	n	n	n	17µM	n
Cc1ccc(-c2nc3ccsc3c(=O)[nH]2)cc1	n	u	u	u	12µM	18µM
Cc1ccc(C(=O)CC2(O)C(=O)N(Cc3ccccc3)c3ccc(Br)cc32)cc1 (stereo not drawn)	x	x	x	x	n	x
O=C(Cn1nc(C(=O)O)c2ccccc2c1=O)Nc1ccccc1C(F)(F)F	n	n	n	n	n	x
Cc1cccc(CCNC(=O)c2sc3nc4n(c(=O)c3c2C)CCCC4)c1	x	x	x	x	13µM	x
O=C(Cc1ccc(F)cc1)Nc1nnc(SCC(=O)N2CCCCC2)s1	n	n	n	n	n	n
S=C(Nc1ccc(Nc2ccccc2)cc1)Nc1ccccn1	n	n	n	u	u	n
Cc1ccc(/C=N/NC(=O)Cn2nnc(N)n2)o1	n	n	n	n	n	x
CCOC(=O)N1CCN(c2nc(-c3ccc(F)cc3)cs2)CC1	n	n	n	u	19µM	u
Cc1ccc2c(=O)cc(C(=O)Nc3sc4c(c3C(=O)NCc3ccccc3)CCCC4)oc2c1C	x	x	x	x	n	n
SMILES	NPC1 promoter act	Rab9 prom act	ELG1 repair inh	ELG1 genotoxic	FLuc counter	SMN2 splice up
COc1ccc(C(=O)Nc2ccc3c(c2)nc(CCNC(C)=O)n3C)cc1	2.8µM	u	u	18µM	12µM	u
Nc1[nH]ncc1S(=O)(=O)c1ccccc1	n	n[1.84 µM]	n	n	n	x
Cc1ccc(C(=O)N/N=C/C2=Cc3ccccc3OC2C)cc1 (stereo not drawn)	n	n	n	n	3µM	u
COc1ccc(-c2nc(C#N)c(NCc3ccco3)o2)cc1	u	u	u	u	13.5µM	20µM
O=C(CSc1nnc(SCc2ccccc2)s1)N/N=C/c1c(Cl)cccc1Cl	n	n	n	n	u	n
CC1=NN(c2ccccc2)C(=O)C1N=Nc1ccc(S(N)(=O)=O)cc1 (stereo not drawn)	n	n	n	n	n	x
O=C(NNC(=O)c1ccccn1)c1cccc([N+](=O)[O-])c1	n	n	12µM	n	n	n
COCCn1c(C)cc(C(=O)CSc2cc(C)c3ccccc3n2)c1C	n	n	n	n	13.5µM	n
Cc1ccc(Nc2nc(-c3ccccc3)c(CC(=O)O)s2)cc1	n	n	u	u	13.5µM	n
O=C(COC(=O)c1cccc(Br)c1)NCCNC(=O)COC(=O)c1cccc(Br)c1	n	n	6.5µM	n	n	x
NC1=NC(=Nc2ccc(Cl)cc2)c2ccccc21	n	n	n	n	7.6µM	n
COCCNC(=O)C1(CC(C)C)C=CCN1C(C)=O (stereo not drawn)	x	x	x	x	x	n
Cc1cc(C)cc(C(=O)NC(=S)Nc2ccc(Cc3ccncc3)cc2)c1	n	n	u	n	n	n
O=C(CCCN1C(=O)/C(=C/c2ccccc2Cl)SC1=S)NCCCN1CCOCC1	n	n	n	n	17µM	x
Cc1ccc(CC(=O)Nc2ncc([N+](=O)[O-])s2)cc1	u	u	u	n	15.1µM	12.6µM
CCC(=O)N1c2ccc(S(=O)(=O)N3CCC(C)CC3)cc2CC1C (stereo not drawn)	x	x	x	x	n	n
CCOc1ccc(CCNC(=O)c2ccc3[nH]c(C)c(C)c3c2)cc1	x	x	x	x	n	x
Cc1cc(NO)nc(-c2ccc(Br)cc2)n1	u	4.47µM	u	u	23.9µM	15.8µM
Cc1ccc(C(=O)Nc2ccc3c(c2)CCC3)cc1S(=O)(=O)N1CCOCC1	u	2.2µM	u	u	17µM	u
O=c1cc(-c2ccccc2)n2c(SCc3cccc([N+](=O)[O-])c3)nnc2[nH]1	x	x	x	x	n	x
CC(C)C(C)NC(=O)COC(=O)c1cccc(C(=O)OCC(=O)NC(C)C(C)C)n1 (stereo not drawn)	n	n	n	n	n	n
Cc1cc(C)c2nc(NC(=O)c3cc(C)on3)sc2c1	n	n	u	n	u	n
N/C(=N\OC(=O)c1ccc([N+](=O)[O-])cc1)c1cccnc1	n	n	u	u	2.7µM	x
CC(C)c1ccc(NC(=O)c2ccc(CN3CC(=O)N4CCCCC4C3=O)cc2)cc1 (stereo not drawn)	x	x	x	x	11µM	x
Nc1ccc(S(=O)(=O)O)cn1	n	n	n	n	n	n
SMILES	NPC1 promoter act	Rab9 prom act	ELG1 repair inh	ELG1 genotoxic	FLuc counter	SMN2 splice up
NC(=O)c1ccc(NC(=O)C#Cc2ccccc2)cc1	n	n	u	n	u	x
O=S(=O)(/N=C(/Nc1cccc2ccccc12)c1ccc(F)cc1)c1ccccc1	n	n	n	n	n	x
CCOC(=O)Cc1csc(NC(=O)c2cccs2)n1	n	n	u	u	19µM	n
N/C(=N\OC(=O)CC1CCCCC1)c1cccnc1	n	n	u	n	13µM	n
O=C(CCc1ccccc1)Nc1cccc([N+](=O)[O-])c1	n	n	n	n	n	n
COc1ccc(-c2nc(NC(C)=O)sc2-c2ccccc2)cc1	n	n	21µM	n	n	n
